Source: PubChem BioAssay (NCI)
Compounds without any hit were thinned out: in the full panel of roughly 83,000, 20% have a hit.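 Activity criterion: percent growth below 10, measured after cells in 96-well plates were exposed to a single compound concentration for 48 hours.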 A number with no mark means an inactive call. Active and inactive are the calls of the source.

What was measured:
Test in all cases: NCI-60 one-dose screen, 48 h (100 = growth as untreated, 0 = no growth, -100 = all killed)
Conditions in all cases: 10 µM unless noted
[1] = tested on: NCI-H23 lung
[2] = tested on: NCI-H226 lung
[3] = tested on: NCI-H322M lung
[4] = tested on: HOP-62 NSCLC
[5] = tested on: NCI-H460 lung
[6] = tested on: NCI-H522 lung
[7] = tested on: A549/ATCC NSCLC
[8] = tested on: 786-0 renal
[9] = tested on: COLO 205 colon
[10] = tested on: HOP-92 NSCLC

SMILES	growth [1]	growth [2]	growth [3]	growth [4]	growth [5]	growth [6]	growth [7]	growth [8]	growth [9]	growth [10] [%]
Cc1cc(NCc2cc(Nc3ccnc4cc(Cl)ccc34)ccc2F)nc(N2CCN(c3ccccc3)CC2)n1	62.8%	55.4%	74.1%	62%	44.9%	45.6%	50.6%	64.8%	13.6%	–
C[n+]1cc2cc(C(N)=O)[nH]c3c(=N)c(Cl)c(N)c1c23	56.6%	57.1%	80.5%	37.9%	23.8%	35.2%	26.3%	49.1%	44.1%	–
CC(=O)c1nc(Nc2ccc(C)cc2)sc1C	90.9%	81.7%	-98.9% (active)	85.7%	104%	86.9%	96.7%	98.1%	105%	–
C=C1C(=O)O[C@H]2[C@H]1CC/C(COC(=O)C(=O)c1c[nH]c3ccc(OC)cc13)=C\CC[C@@]1(C)O[C@@H]21	-28.1% (active)	-68.3% (active)	-70.5% (active)	-71.3% (active)	-53.9% (active)	-61.3% (active)	-62.7% (active)	-91% (active)	-68.6% (active)	–
COc1cc(N2C(=O)c3nccnc3C2=O)cc(OC)c1OC	99.6%	114%	99.7%	95.9%	111%	95.2%	105%	97.1%	111%	89.9
NCCCNc1nc2ccccc2c2c(=O)c3cccc(Cl)c3sc12	44.7%	59.6%	22.4%	19.3%	-75% (active)	-48.5% (active)	-2.55% (active)	33.6%	-50.6% (active)	–
CC1(C)CC[C@]2(C(=O)N3CCOCC3)CC[C@]3(C)C(=CC[C@@H]4[C@@]5(C)CC[C@H](OC(=O)c6cccnc6)C(C)(C)[C@@H]5CC[C@]43C)[C@@H]2C1	68.9%	50.1%	88.2%	78.7%	18.3%	73.3%	47.3%	62.4%	58.4%	–
NC(=S)N/N=C/Cc1ccccc1	99.6%	103%	105%	104%	110%	100%	90.6%	106%	97.2%	–
Cc1ccc(NS(=O)(=O)c2ccc3c(c2)C(=O)CC(c2ccc(C(=O)C(C)C)cc2)N3)cc1C (stereo not drawn)	44.1%	57.7%	67.2%	69.1%	53.9%	60.5%	52.4%	86.3%	59.4%	–
CS(=O)c1cccc(-c2ccc3nc(N)n(-c4ccc(C(F)(F)F)cc4)c(=O)c3c2)c1 (stereo not drawn)	102%	90.9%	103%	98%	102%	80.8%	93.4%	97.1%	105%	–
N#C/C(=C\c1ccc(-c2ccccc2F)o1)c1nc(-c2ccco2)cs1	85.5%	80.9%	94.1%	89%	95.1%	81.5%	99.1%	104%	99.6%	85.7
N#Cc1c2c(nn(-c3ccccc3)c1=O)C(O)=C([N+](=O)[O-])C(c1ccccc1)C2 (stereo not drawn)	86%	102%	93.1%	78.3%	91.6%	77.8%	93.4%	58%	99.4%	–
COc1cccc(-c2nn(-c3ccccc3)cc2-c2ccnc(NCCCNC(=O)Nc3ccc(Cl)c(Cl)c3)c2)c1	15.1%	47.9%	24.3%	-5.99% (active)	18.5%	-37% (active)	7.3% (active)	-38.7% (active)	-44.7% (active)	–
N#CC1=C(c2ccc(Br)cc2)NC(SCC(=O)c2ccc(Br)cc2)NC1=O (stereo not drawn)	105%	97%	104%	98.6%	107%	99.5%	93.8%	92.6%	116%	–
